Compounds without any hit were thinned out: in the full panel of roughly 83,000, 20% have a hit.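 The endpoint reported here, percent growth, reads 100 for growth as untreated, 0 for no net growth and -100 for all cells dead.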 Unmarked numbers belong to inactive results. The source made the active and inactive calls. The calls were made as follows: active = growth percent below 10; inactive = the rest.
Test system: HL-60(TB) leukemia
Test: NCI-60 one-dose screen, 48 h (100 = growth as untreated, 0 = no growth, -100 = all killed)
Settings: 10 µM unless noted

Structure (SMILES)	growth
CN(C)c1ccc2cc(-c3cc4c(oc3=O)-c3ccccc3OC4O)c(=O)oc2c1 (stereo not given)	-66.5% (active)
COc1ccc2c(c1)c(-c1nc(-c3ccc4ccccc4c3)cs1)cn2C	85.7%
CCOC(CNCc1cc(C)c2[nH]c3ccccc3c2c1C)OCC	86%
CCOC(=O)CC1CSC(N/N=C/c2ccc(O)cc2)=N1 (stereo not given)	97.6%
C=CCc1cc(C)ccc1NC(C(=O)NCC(=O)OC)c1ccccc1 (stereo not given)	103%
N#Cc1c(NC(=O)c2cccs2)[n+]([O-])c2ccc(F)cc2[n+]1[O-]	91.6%
C#CCN1C(=O)/C(=c2\sc3n(c2=O)NC2C(N=3)N(CC)C(=O)N2CC)c2ccccc21 (stereo not given)	-34.3% (active)
c1ccc(Cn2cc3c(c2-c2ccccc2)CCc2cnoc2-3)cc1	35.6%
Cc1c(-c2csc(-n3nc(C(F)(F)F)cc3C(F)(F)F)n2)no[n+]1[O-]	97%
Cc1ccc(-c2[nH][nH]c(=O)c2-c2nc3ccccc3s2)cc1	101%
OC[C@H]1OC([S-])[C@H](O)[C@@H](O)[C@@H]1O.[Au+] (stereo not given in full)	95.1%
Fc1cc2[nH]ncc2c2c3c(c(-c4cn[nH]c4C(F)(F)F)nc12)C1CCC3C1 (stereo not given)	1.63% (active)
O=C1Nc2ccccc2C1=NC1CCCCC1	110%
Cc1n[nH]c2ccc(Br)cc2c1=O	94.3%
O=c1oc2ccccc2cc1-c1nn(-c2ccccc2)cc1-c1nn[nH]n1	96.8%
O=C1c2ccccc2C2(c3ccc(O)cc3)c3ccccc3Oc3cccc1c32 (stereo not given)	1.45% (active)
O=S(=O)(c1ccc(N/N=C\c2ccccc2Cl)cc1)c1ccc(N/N=C/c2ccccc2Cl)cc1	74%
CC(C)CSc1nc(NN)c(C#N)c(-c2ccc(F)cc2)n1	94.4%
COc1ccccc1/C=N\Nc1ccc([N+](=O)[O-])cn1	89.5%
O=C(O)c1cc2cc(OCc3ccccc3)ccc2[nH]1	112%

Structure (SMILES)	growth
C#C[C@]1(O)CC[C@H]2[C@@H]3CC=C4c5sc(Nc6ccccc6)nc5CC[C@]4(C)[C@H]3CC[C@@]21C	7.59% (active)
FC(F)(F)c1ccc(CNc2ccc(Cc3c[nH]c4ncc(Cl)cc34)cn2)cn1	4.54% (active)
Cc1cccc(C[C@H](NC(=O)Nc2ccc(Cl)cc2F)C(=O)N[C@@H]2C(=O)N3C[C@H](O)C[C@H]3C(=O)N3CCCC[C@H]3C(=O)N[C@@H](C)C(=O)N3C[C@H](C)C[C@H]3C(=O)O[C@H]2C)c1	6.77% (active)
C#C[C@@]1(O)[C@@H](CO)O[C@@H](n2cc(Cl)c3c(N)ncnc32)[C@@H]1O	-56.8% (active)
CN(C)CCN=c1nc2c(c(N)n1-c1ccccc1)c(=S)n(-c1ccccc1)c(=S)n2-c1ccccc1	36.6%
Cc1cccc2nc3ccccc3c(Nc3ccc(NS(C)(=O)=O)cc3)c12	1.14% (active)
COc1ccc(/C=C2\C=C(c3ccccc3)N(CCc3ccccc3)C2=O)cc1OC	19.6%
Nc1ccccc1NC(=O)c1ccc(-n2nc(-c3ccccc3)c3ccccc32)cc1	-4.94% (active)
O=C1c2c(c3c4cccnc4[nH]c3c3ccc4ccccc4c23)C(=O)N1O	5.07% (active)
O=C(Nc1nc(-c2ccccc2)cc(-c2ccc(Cl)cc2)n1)c1ccncc1	110%
CCCN(CCC)CN(CCC)CCC	93.5%
Cc1cc(N2CCN(CCNc3ccnc4cc(Cl)ccc34)CC2)nc(N2CCOCC2)n1	44.8%
COc1cc(OC)c2cc(C(=O)O)c(=O)oc2c1	66%
CCN1CCN(c2nc(C)cc(NCc3cc(Nc4ccnc5cc(Cl)ccc45)ccc3F)n2)CC1	-7.3% (active)
COC(c1ccccc1)C(Br)C(=O)c1ccccc1 (stereo not given)	79.1%
CCS(=O)(=O)OCCCl	86.7%
Cc1cc2nc(CO)[nH]c2cc1C	89.7%
CN1CCN(C(=O)/C=C/c2ccc([N+](=O)[O-])o2)CC1	66.2%
Cc1ccc2nc(-c3ccc(-n4on4-c4ccc(/C=C/c5ccc(-n6on6-c6ccc(-c7nc8ccc(C)cc8s7)cc6)cc5S(=O)(=O)O)c(S(=O)(=O)O)c4)cc3)sc2c1	101%
CCN(CCCOc1ccc2c(Nc3cc(CC(=O)Nc4cccc(F)c4)[nH]n3)ncnc2c1)CCOP(=O)(O)O	34.9%

Reference: PubChem BioAssay (NCI)
